# The whole screen tested about 31,000 sequences, of which about 1,400 (4.5%) were called active. The entries come from a sample that favours actives as a whole. Values without a mark were called inactive.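 How the source made its calls: active means median seed-adjusted z-score above 1 or below -1; inactive means the rest.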
# Assay: Novel Modifiers of Survival Motor Neuron (SMN) Protein: Gene Identification via Genome-wide siRNA Screen;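 further: luminescence tracks full-length SMN protein made from the SMN2 reporter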
# Details: HEK293T SMN2-luciferase reporter, siRNA knockdown, 72 h; actives lie on both sides
# In short: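 siRNA screen, 10418 genes ×3 siRNAs; 1 pmol/well, lipid reverse transfection into HEK293T SMN2-luc reporter line. 72 h, 37 °C, 5% CO2; ONE-Glo readout. Data: neg-ctrl normalized, log10, MAD; hit = MAD >1.0 or < -1.0.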
row,Sequence,median seed-adjusted z-score
1,CCCUACAUGUGAACAACGATT against PRPF8,-1.54 (active)
2,AGAGGUCUUCGACAAUAAATT against CD9,-1.02 (active)
3,AUAUAACACUUCUACUCUUTT against CMA1,-0.0475
4,CGGCAAUCCUUACGGCUAATT against DSG4,-0.0211
5,GGCAGAUCCUGACCUUUGATT against PRMT7,0.204
6,GUGUAGACAUAGUCUAAAATT against ZNF532,-0.0289
7,GCUUAUUAGCCUCCAAUUUTT against ZSCAN5A,0.31
8,GUGAUACUGUCAAAGGUCATT against ATF2,0.424
9,CCGUCGAAUUUGAAGGUGATT against SULF1,-0.128
10,CAUCGAGGGUCAUACUAUUTT against POLR2A,-3.81 (active)
11,UUACUUUCCUAGUAAGCAATT against GNA12,0.598
12,CUCUGUGAAUUUGAAAUCATT against SNED1,0.148
13,GAACGGCUCUUAAGAUCAATT against CACNA1D,-0.0856
14,CGAGAGGGCUGUUUCCAAATT against LIMS3,-0.078
15,CAAGAAUCUUAAGAUAGAATT against CD4,-0.566
16,GCCUUACAACUCUAAUGAATT against ZNF519,0.0162
17,ACUUCAACGUGACCACAGATT against PNPLA6,0.309
18,GCAUUGGUGUAUGGAAUUATT against SLC6A15,0.0939
19,GGCCGUAACCUCAACCGUUTT against SNX33,-0.246
20,CCUUCUGAAAGAACGCAAATT against ABCA8,-0.666
21,CAAUCUCCGCAAAAAUGGATT against PCMT1,0.139
22,CCAUUAUUGACUCACCCUATT against CSTF2T,0.387
23,CAAGAUCUCAAGAAAUUCATT against CDK2,-0.347

row,Sequence,median seed-adjusted z-score
1,CUACUGUUCUUGACCACAATT against DHX15,1.36 (active)
2,GGAUGGCCAUUGAAGGGAUTT against ECHDC2,-0.0827
3,GGAGACUUCUUACCCACCATT against PSMD4,1.46 (active)
4,GUUUUUGUCCUAGCCCAUATT against OTUD7A,-0.53
5,CAACCUCACUGACCGGCAATT against HOXD11,-0.185
6,CCUAUGGACUGAACAGGGATT against ZDHHC3,0.229
7,CGUAAAUCCCUAAUCUUUATT against FOXJ1,-0.553
8,GAGGUACGCUGGUUCUACATT against DDHD1,0
9,GCAUUUUCCGCCUACCACATT against POLM,-1.55 (active)
10,GAAUUGCUCCACCAGAUAATT against NAALAD2,-0.00068
11,GCAUCGCUGUUACCCAUCUTT against CCRN4L,-0.572
12,GAGUGAAGAUGAGUUGACATT against XRCC6,0
13,GACCCGUACUUCAUGAAGATT against SF3A2,-1.7 (active)
14,GCAUGUCCAAUGUUCCAUATT against ACAT1,-0.848
15,GAGCUGAACUUGUCAUUCUTT against RANGAP1,-0.0379
16,GAUUGCAGCCAAUCCCUUUTT against TBX6,0.144
17,GGCUCAUUUUCGCCCUGUATT against CHP2,0.364
18,GAAACCCUAUUACGAUGAATT against SOX30,-0.167
19,GGAAGAACGUGUAACCGAATT against RDX,0.123
20,CAACGGCUCUUAGACCACATT against SPRY4,-1.23 (active)
21,GCAUUGCCGAGAUCCAUGATT against PIK3R2,0.421
22,GGUCCGCUACUACCACCAATT against FUT4,-0.24
23,GGACCACGAUGAUCAUUGATT against CRMP1,-0.354

row,Sequence,median seed-adjusted z-score
1,GAGGAACAGGAAUAACAUUTT against GCG,-1.18 (active)
2,GAAGGUGGAUUGCAACAAATT against GPX6,0.35
3,CUGCAGCUUUUAUCACAAATT against SLC25A33,-0.0252
4,GAGUGGACAUUCUAAUCAATT against RDH13,0.208
5,GCCUAAAUCCCAAAUCGAATT against CXCL11,-0.135
6,ACUGUGAAAUUGGACCAAUTT against RABIF,0
7,AAAUCUUCUUUCGACAACATT against RAB37,0.0678
8,GUCUACCCAUGGACCCAGATT against HBG1,-0.716
9,GAGAAACUAGAAUACAGAATT against ADPRH,-0.406
10,GUGCUCGAAUGAUAACUAUTT against RAB2A,-0.038
11,GGACCGGAGCAGUAUAGAATT against TRIM37,-0.108
12,CGCUACCUGUCCCUGUAUATT against GPR6,0
13,GGCUAAUACUGGAAUUGCUTT against SLC38A2,-1.04 (active)
14,GCAAUAGUCCCAAAAGCAATT against CD6,-0.33
15,CAAUAUCUGCUGUUAGCAATT against SCARB2,-0.244
16,AGUAUGUGCUGAUCCGAGUTT against PHPT1,1.27 (active)
17,GGUAUUCCUGUUCAACAAATT against ZNF235,0.348
18,GCUGUGAACUGACUCUGCATT against UROD,1.11 (active)
19,GGACCUAUGAGCAACGAAATT against ATP1A4,0.116
20,CAAUGUCCGGAAGCAGUUUTT against ACAD8,1.06 (active)
21,GGACAAUAGACUUUAGAGATT against NCALD,0
22,GCAGAACUGCUGCUACAGATT against ANKZF1,0.176
23,GGAAUUACGGAGAUAUAGATT against TRRAP,-1.25 (active)

# Source: PubChem BioAssay AID1347426 (Functional Genomics Laboratory (NCATS/FGL), 2020)
